The source made the active and inactive calls.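 Rule for the calls, unless noted: active = inhibition of the reporter signal at or above 50%; inactive = inhibition below 50%.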
Legend:
[1] = inhibitors of TNFa-induced NFkB p65 translocation, primary screen, imaging, HUVEC, MLSMR starter and 10KST1 sets (AID 438;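 active = inhibition above 20% together with a positive visual image hit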;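 note: compound added about 3h40 before a 20 min TNFalpha stimulation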;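 for inhibition: signal is the nuclear over cytoplasmic p65 intensity ratio per well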); settings: HUVEC TNFa-induced p65 nuclear translocation; cell count: measured here: nuclei count (cytotoxicity indicator), at 2.08 µM; inhibition: at 2 µM, stronger effect = higher value, 0% TNFa-plus-vehicle, 100% no-TNFa wells
[2] = inhibitors of mutant huntingtin aggregation, primary screen, imaging, exon1htt(103Q)mCFP cells, high-content imaging (AID 483;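 active = visual image review flags a hit and inhibition of aggregation exceeds 20%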;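 note: compound exposure lasted 3 days before fixation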;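 for nuclei count: percent of the per-plate median nuclei count of sample wells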); settings: exon1htt(103Q)mCFP cell line, aggregate imaging, at 2 µM; inhibition of aggregation: stronger effect = higher value; nuclei count: measured here: cell count, toxicity
[3] = inhibitors of E-selectin induction by TNFa, primary screen, imaging, HUVEC, immunofluorescence, MLSMR starter and 10KST1 sets (AID 487;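 active = visually confirmed hit in the image check and inhibition above 20%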;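 for inhibition: signal is fraction of cell area covered by stained E-selectin grains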;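 for nuclei count: 100% = median nuclei count of all wells on the same plate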); settings: HUVEC TNFalpha-induced E-selectin immunofluorescence imaging, at 2 µM; inhibition: stronger effect = higher value; nuclei count: measured here: cell number, toxicity
[4] = molecular target: Voltage-gated potassium channel subunit beta-2 (Rattus norvegicus) (UniProt P62483); experiment: KvBeta enzyme negative modulators, primary screen, biochemical, NADPH fluorescence (AID 622;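 active = fluorescence slope higher than the sample average by over 3 SD, cut at about -0.22 in these data, passing the limit was not always enough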;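 note: slope of raw intensity against log time taken from 70 to 1610 s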); settings: recombinant KvBeta, 4-cyanobenzaldehyde reduction, at 10 µM, stronger effect = higher value
[5] = molecular target: Voltage-gated potassium channel subunit beta-2 (Rattus norvegicus) (UniProt P62483); experiment: KvBeta positive modulators, primary screen, biochemical, NADPH fluorescence (AID 623;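 active = NADPH fluorescence slope more negative than the mean of all samples by about 3 SD, 99.7% confidence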;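 note: fluorescence intensity change per second fitted from 20 to 320 s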); settings: Recombinant KvBeta, NADPH fluorescence decrease slope, 10 min; at 10 µM; stronger effect = lower value
[6] = molecular target: Alpha-2C adrenergic receptor (Homo sapiens) (UniProt P18825); experiment: modulators of alpha2C/GIRK thallium flux, primary screen, cell-based, HEK293 alpha2C/GIRK1/2 (AID 624;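 active = fluorescence slope after compound addition differing from the mean of all screened samples at 99.7% confidence, in either direction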;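 note: slope of fluorescence ratio to pre-addition baseline per second over 15 to 24 s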); settings: thallium flux BTC fluorescence, at 10 µM, actives lie on both sides
[7] = inhibitors of Sendai virus-induced IRF3 signaling, primary screen, TLR/RLR signaling modifier project, cell-based, Sendai virus stimulus, luciferase, 10K MLSCN set (AID 602276;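 active = inhibition at or above 50% at 10 µM; inactive = inhibition below 50%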;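 note: firefly luciferase from ISG56 promoter only with Renilla not read in this screen; 0% = Sendai virus plus DMSO and 100% = medium plus DMSO without virus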); settings: HEK293 RL24 IRF3 luciferase reporter, at 10 µM, stronger effect = higher value
[8] = inhibitors of poly I:C-induced TLR3 signaling, primary screen, cell-based, poly I:C stimulus, luciferase, 10K MLSCN set (AID 602277); settings: HEK293-TLR3 RL24 IRF3 luciferase reporter, at 10 µM, stronger effect = higher value

Alpha-2C adrenergic receptor (Homo sapiens), sequence (P18825 whole entry, looked up): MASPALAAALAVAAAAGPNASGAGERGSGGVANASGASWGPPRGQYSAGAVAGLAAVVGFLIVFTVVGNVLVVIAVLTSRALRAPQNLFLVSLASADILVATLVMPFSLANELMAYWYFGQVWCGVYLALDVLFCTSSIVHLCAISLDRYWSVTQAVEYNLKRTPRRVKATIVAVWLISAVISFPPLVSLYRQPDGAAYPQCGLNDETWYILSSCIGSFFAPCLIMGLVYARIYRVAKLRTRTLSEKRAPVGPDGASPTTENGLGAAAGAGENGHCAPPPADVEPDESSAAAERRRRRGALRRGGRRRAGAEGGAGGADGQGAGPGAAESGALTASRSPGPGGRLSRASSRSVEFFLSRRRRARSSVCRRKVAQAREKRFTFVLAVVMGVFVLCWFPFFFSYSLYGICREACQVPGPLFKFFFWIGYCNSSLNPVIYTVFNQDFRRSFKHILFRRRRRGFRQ
Voltage-gated potassium channel subunit beta-2 (Rattus norvegicus), sequence (P62483 whole entry, looked up): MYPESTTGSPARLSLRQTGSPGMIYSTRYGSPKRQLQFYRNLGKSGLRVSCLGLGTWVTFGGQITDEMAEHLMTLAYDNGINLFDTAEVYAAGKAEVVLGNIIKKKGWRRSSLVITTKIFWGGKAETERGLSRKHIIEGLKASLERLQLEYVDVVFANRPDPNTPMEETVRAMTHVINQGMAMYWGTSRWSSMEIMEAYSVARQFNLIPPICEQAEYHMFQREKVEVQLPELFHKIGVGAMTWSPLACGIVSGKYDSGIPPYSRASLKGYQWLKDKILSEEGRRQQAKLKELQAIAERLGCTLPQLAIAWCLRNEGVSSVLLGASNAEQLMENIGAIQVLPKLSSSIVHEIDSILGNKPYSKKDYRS

SMILES | cell count [1] | inhibition [1] | inhibition of aggregation [2] | nuclei count [2] | inhibition [3] | nuclei count [3] | fluorescence slope [4] | NADPH fluorescence slope [5] | slope [6] | inhibition [7] | inhibition [8]
CCN(CC)CCOC(=O)c1ccc(NC(=O)COc2cc(=O)n(CC)c3ccccc23)cc1 | 386 | 6.7% (inactive) | -6.9% (inactive) | 108% | -26.7% (inactive) | 117% | -0.514 (inactive) | 4.9e-05 (inactive) | 0.00772 (inactive) | -1.28% (inactive) | -7.01% (inactive)
COc1ccc(OCCOC(=O)c2cccs2)cc1 | 367 | 14.9% (inactive) | -30.1% (inactive) | 100% | -11.5% (inactive) | 112% | -0.604 (inactive) | 7.3e-06 (inactive) | 0.00778 (inactive) | -2.79% (inactive) | 4.6% (inactive)
O=S1(=O)C=C(Sc2nc3ccccc3s2)c2ccccc21 | 581 | -2.6% (inactive) | -17.5% (inactive) | 67.1% | 121% (active) | 72.2% | -0.474 (inactive) | 5.2e-06 (inactive) | 0.00662 (inactive) | 16.3% (inactive) | 84.8% (active)
CCOc1ccc(N(CC(=O)NCc2cccc(OC)c2)S(=O)(=O)c2c(C)noc2C)cc1 | 362 | -3.2% (inactive) | 18.9% (inactive) | 95% | -114% (inactive) | 104% | -0.415 (inactive) | 1.6e-05 (inactive) | 0.00505 (inactive) | -5.75% (inactive) | -5.65% (inactive)
O=C1N(c2ccccc2)C2CS(=O)(=O)CC2N1c1ccc(Br)cc1 (centres undefined) | 566 | -12.3% (inactive) | 4% (inactive) | 88.5% | -32.1% (inactive) | 127% | -0.432 (inactive) | -1.5e-05 (inactive) | 0.00616 (inactive) | 6.69% (inactive) | 17.5% (inactive)
Cc1ccc(NC(=O)c2cc(S(=O)(=O)N3CCC4(CC3)OCCO4)ccc2F)cc1 | 369 | -3.3% (inactive) | 12.5% (inactive) | 102% | -43.7% (inactive) | 108% | -0.441 (inactive) | 3.1e-05 (inactive) | 0.0033 (inactive) | -8.15% (inactive) | -22.3% (inactive)
Nc1ncnc2nc(Sc3ccc(Cl)cc3)[nH]c12 | 645 | -8.5% (inactive) | -5.4% (inactive) | 108% | -12.5% (inactive) | 108% | -0.555 (inactive) | -6.5e-06 (inactive) | 0.00627 (inactive) | 10.1% (inactive) | 12.5% (inactive)
COC(=O)Nc1sc2c(c1C(N)=O)CCCCCC2 | 522 | 2% (inactive) | 18.9% (inactive) | 95.2% | -53.8% (inactive) | 92% | -0.509 (inactive) | -5.2e-05 (inactive) | 0.00644 (inactive) | 5.06% (inactive) | 17.8% (inactive)
CC1CCN(S(=O)(=O)c2ccc3[nH]cc(C(=O)NCCN4CCOCC4)c(=O)c3c2)CC1 | 697 | -3% (inactive) | -11.2% (inactive) | 104% | -101% (inactive) | 106% | -0.519 (inactive) | -3.8e-05 (inactive) | 0.00576 (inactive) | 8.86% (inactive) | 17.9% (inactive)
COc1ccc(Nc2ncnc3c2cnn3-c2ccccc2)cc1OC | 761 | -15.1% (inactive) | -26.1% (inactive) | 84.3% | -10% (inactive) | 103% | -0.366 (inactive) | 1.2e-05 (inactive) | 0.00554 (inactive) | -10.2% (inactive) | -29.8% (inactive)
CCOC(=O)C1CCCN(Cc2nc(N)nc(Nc3ccc(C)cc3)n2)C1 (centres undefined) | 580 | 1% (inactive) | -0.6% (inactive) | 90.1% | -41.3% (inactive) | 130% | -0.438 (inactive) | -0.000102 (inactive) | 0.00446 (inactive) | 22.6% (inactive) | 17.2% (inactive)
CCN(C(=O)CCc1nc(-c2ccccc2F)no1)c1cc(OC)ccc1OC | 403 | 6.7% (inactive) | -4.7% (inactive) | 110% | -20.9% (inactive) | 115% | -0.425 (inactive) | 1.9e-05 (inactive) | 0.00445 (inactive) | -11.3% (inactive) | -31% (inactive)
CCCCn1c(=O)[nH]c(=O)c2c1nc(COc1ccc(C#N)cc1)n2CCC | 337 | 3.4% (inactive) | -40.4% (inactive) | 97.4% | 32.8% (inactive) | 110% | -0.538 (inactive) | 6.8e-06 (inactive) | 0.00653 (inactive) | 10.1% (inactive) | 30.2% (inactive)
O=C(CSc1nc(O)c(Cc2ccccc2)c(=O)[nH]1)Nc1ccccc1 | 366 | 5.3% (inactive) | 0.2% (inactive) | 95.2% | 5.2% (inactive) | 115% | -0.44 (inactive) | -3e-05 (inactive) | 0.00311 (inactive) | 3.29% (inactive) | 24.3% (inactive)
